Inconclusive results are not listed. A number with no mark means an inactive call. The source made the active and inactive calls. The call rests on the fitted dose curve; in most records, active means well fitted cell-killing curve with a large enough effect; inconclusive means small, poorly fitted or top-dose-only effect; inactive means flat fitted curve, though single readings scatter.
Assay: qHTS of pediatric cancer cell lines to identify multiple opportunities for drug repurposing: Confirmatory screen for A673 cells (AID 1347110);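 further: cells exposed to compound for 48 h before the viability read; nearly all actives have a fitted effect of over 65% in size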
Conditions: A673 Ewing sarcoma cell viability; series mostly up to 45.9 µM; activity change, negative = cytotoxicity: at the top concentration
Excerpt: Drug repurposing or repositioning has been offered as a strategy for drug development in oncology programs. This approach has special potential for childhood cancers and other rare or orphan diseases, where the expected return on new drug development has been a disincentive to pharmaceuticals.
In this project we exploit the poly-pharmacology of drugs to discover new indications via phenotypic screening of a panel of 19 well-characterized cell lines derived from solid tumors seen in children and adolescents. The goal is to identify approved drugs with previously unrecognized anticancer properties that has the potential to reveal new mechanisms and biological processes involved in carcinogenesis or drug resistance. We employed a titration-based paradigm (quantitative high-throughput screening or qHTS), where all compounds were tested at multiple concentrations for their effect on cell viability. Concentration-response curves (CRCs) were derived directly from the primary screen, and both potency and efficacy values were used to identify compounds with robust bioactivity profiles. We screened the NIH Chemical Genomics Center (NCGC) Pharmaceutical Collection (NPC) and Mechanism Interrogation Plate (MIPE) small molecule collections of approved and investigational compounds against these cell lines; and measured metabolically active cells after 48 hours of compound treatment as a proxy for cell viability.
Assay Submitter: Nathalia J. Martinez, National Center for Advancing Translational Sciences, National Institutes of Health, Rockville, MD, USA; email: natalia.martinez@nih.gov.
[1] Shen, M et al. Quantitative high-throughput phenotypic screening of pediatric cancer cell lines identifies multiple opportunities for drug repurposing. Oncotarget 2017 Dec 19;9(4):4758-4772. PMID 29435139.
The cells were obtained from University of North Carolina (UNC), Pediatric Preclinical Testing Program (PPT), and Coriell Institute (CI).
qHTS cell viability assay:
Cells were assayed in growth media at a density of 500-1,000 cells/well. Five microliters of cells were dispensed into 1,536-well, white, solid-bottom, TC-treated plates (Greiner Bio One) using a multidrop dispenser and incubated at 37 degrees C, 5% CO2, under a humidified atmosphere for 5 hours. Twenty-three nanoliters of compounds and controls (neutral control DMSO or positive control bortezomib at final concentration of 2.3 uM) were subsequently transferred by Kalypsys pintool. For primary screens, the MIPE collection was tested at 11-point dilutions (final concentrations range from 0.78 nM to 46 µM) and the NPC collection at 8-point dilutions (final concentrations range from 0.59 nM to 46 µM). Compounds tested in follow-up screens were assayed at 11-point dilutions. Cells were incubated for 48 hours, followed by addition of 3 uL of CellTiter-Glo (Promega). After a 15min incubation at room temperature, samples were analyzed for luminescence intensity using a ViewLux High-throughput CCD imager equipped with clear filters.
Potency means the concentration at half of the fitted maximal effect.

Q: For `Nc1nc2[nH]cc(CCc3ccc(C(=O)N[C@@H](CCC(=O)O)C(=O)O)cc3)c2c(=O)[nH]1`, which Potency is on record?
A: Its Potency is 2.33 µM (active).

Q: Which Potency does the source give for `COc1ccc(-c2ccc3c(N4CCOCC4)nc(N4C[C@@H](C)O[C@@H](C)C4)nc3n2)cc1CO` here?
A: The Potency was 0.293 µM (active).

Q: Which Potency does the source give for `CCOc1cc(N2CCC(O)CC2)ccc1Nc1ncc2c(n1)N(C)c1ccccc1C(=O)N2C` here?
A: Its Potency is 0.0465 µM (active).

Q: Which “activity change, negative = cytotoxicity” value does the source give for `COc1ccc(-c2oc3cc(OC)ccc3c2C(=O)c2ccc(C#N)cc2)cc1` here?
A: The value was 9.4%.

Q: For `CCCS(=O)(=O)Nc1ccc(F)c(C(=O)c2c[nH]c3ncc(-c4ccc(Cl)cc4)cc23)c1F`, which Potency is on record?
A: Its Potency is 16.5 µM (active).

Q: Which Potency does the source give for `CNCc1ccc(-c2[nH]c3cc(F)cc4c3c2CCNC4=O)cc1` here?
A: The Potency was 0.147 µM (active).

Q: Which Potency does the source give for `CCOc1ccn(-c2ccc(F)cc2)c(=O)c1C(=O)Nc1ccc(Oc2ccnc(N)c2Cl)c(F)c1` here?
A: The Potency was 13.1 µM (active).

Q: For `OC(CN1CCC(Cc2ccc(F)cc2)CC1)c1ccc(Cl)cc1` (stereo unspecified), which Potency is on record?
A: Its Potency is 3.69 µM (active).

Q: Which “activity change, negative = cytotoxicity” value does the source give for `Cn1cnc2c(F)c(Nc3ccc(Br)cc3Cl)c(C(=O)NOCCO)cc21` here?
A: The value was -13.4%.

Q: For `COCC(=O)NCC=Cc1ccc2ncnc(Nc3ccc(Oc4ccc(C)nc4)c(C)c3)c2c1`, which Potency is on record?
A: Its Potency is 23.3 µM (active).

Q: Which Potency does the source give for `O=NN(CCCl)C(=O)NCCCl` here?
A: The Potency was 16.5 µM (active).

Q: Which “activity change, negative = cytotoxicity” value does the source give for `Cc1cn[nH]c1` here?
A: The value was -12.6%.

Q: Which Potency does the source give for `Nc1nc2ccc(OC(F)(F)F)cc2s1` here?
A: Its Potency is 18.5 µM (active).

Q: Which Potency does the source give for `CCC(C)(C)C(=O)O[C@H]1C[C@@H](C)C=C2C=C[C@H](C)[C@H](CC[C@@H]3C[C@@H](O)CC(=O)O3)[C@H]21` here?
A: The Potency was 5.22 µM (active).

Q: With `NCCCC(N)(C(=O)O)C(F)F` (stereo unspecified) as the compound, how does the “activity change, negative = cytotoxicity” value read?
A: The value was 3.99%.

Q: Which Potency does the source give for `CN1CCN(CCCN2c3ccccc3Sc3ccc(C(F)(F)F)cc32)CC1` here?
A: The Potency was 26.1 µM (active).

Q: Which “activity change, negative = cytotoxicity” value does the source give for `CC(C=CC1=C(C)CCCC1(C)C)=CC=CC(C)=CC(=O)O` here?
A: The value was 8.81%.

Q: With `C[C@]1(c2nc3c(C(N)=O)cccc3[nH]2)CCCN1` as the compound, how does the “activity change, negative = cytotoxicity” value read?
A: The value was -1.78%.

Q: For `Cc1c(C)c2c(c(C)c1O)CCC(C)(COc1ccc(CC3SC(=O)NC3=O)cc1)O2` (stereo unspecified), which “activity change, negative = cytotoxicity” value is on record?
A: The value was -3.77%.

Q: Which “activity change, negative = cytotoxicity” value does the source give for `CCN(CC)CCCC(C)Nc1ccnc2cc(Cl)ccc12` (stereo unspecified) here?
A: The value was -3.93%.

Q: Which Potency does the source give for `COc1ccc(-c2ccc3c(N4CCOC[C@H]4C)nc(N4CCOC[C@H]4C)nc3n2)cc1CO` here?
A: Its Potency is 0.117 µM (active).

Q: Which Potency does the source give for `Cc1c(CN2CCN(C(=O)C(C)C)CC2)sc2c(N3CCOCC3)nc(-c3cnc(N)nc3)nc12` here?
A: Its Potency is 1.47 µM (active).

Q: Which “activity change, negative = cytotoxicity” value does the source give for `O=C(NOC[C@H](O)CO)c1ccc(F)c(F)c1Nc1ccc(I)cc1F` here?
A: Its value is -4.69%.

Q: With `CS(=O)(=O)c1ccc(C(=O)Nc2ccc(Cl)c(-c3ccccn3)c2)c(Cl)c1` as the compound, how does the “activity change, negative = cytotoxicity” value read?
A: The value was 10.5%.

Q: With `CCC(C)n1ncn(-c2ccc(N3CCN(c4ccc(OC[C@H]5CO[C@](Cn6cncn6)(c6ccc(Cl)cc6Cl)O5)cc4)CC3)cc2)c1=O` (stereo partly specified) as the compound, how does the “activity change, negative = cytotoxicity” value read?
A: Its value is -17.1%.

Q: With `NC(N)=NC(=O)c1nc(Cl)c(N)nc1N` as the compound, how does the Potency read?
A: The Potency was 1.17 µM (active).

Q: For `Cn1cnc([N+](=O)[O-])c1Sc1ncnc2nc[nH]c12`, which Potency is on record?
A: The Potency was 1.89 µM (active).

Q: With `Oc1cccc(-c2nc(N3CCOCC3)c3oc4ncccc4c3n2)c1` as the compound, how does the Potency read?
A: Its Potency is 1.85 µM (active).

Q: For `CO[C@@H]1[C@H](N(C)C(=O)c2ccccc2)C[C@H]2O[C@]1(C)n1c3ccccc3c3c4c(c5c6ccccc6n2c5c31)C(=O)NC4`, which “activity change, negative = cytotoxicity” value is on record?
A: Its value is 20.2%.

Q: With `OC[C@H](Cc1ccccc1)Nc1nc(Oc2ccc3c(c2)CCC3)nc2c1ncn2Cc1ccc(-c2ccccc2)cc1` as the compound, how does the Potency read?
A: The Potency was 4.65 µM (active).

Q: For `O=C(c1cc(Cc2n[nH]c(=O)c3ccccc23)ccc1F)N1CCN(C(=O)C2CC2)CC1`, which Potency is on record?
A: Its Potency is 0.104 µM (active).
